Holding throughout (experiment): NCI-60 one-dose screen, 48 h (100 = growth as untreated, 0 = no growth, -100 = all killed)
One assay has as its system HCT-15 colon. As to conditions: 10 µM.
For another assay, the system named is HT29 colon. As to conditions: 10 µM.
In the next assay the test system is SNB-75 CNS. To be noted: 10 µM.
The subject of a further assay is SNB-19 CNS. As to conditions: 10 µM.
A further assay deals with U251 CNS. To be noted: 10 µM.
The next assay relates to PC-3 prostate. As to conditions: 10 µM.
The test system of a further assay is SK-MEL-5 melanoma. To be noted: 10 µM.
Another assay has as its system UACC-62 melanoma.
Another assay relates to LOX IMVI melanoma. As to conditions: 10 µM.
The test system of a further assay is SK-MEL-28 melanoma. As to conditions: 10 µM.

“And” between values parts separate entries of the source, which are not always exact repeats. Equal entries are not always repeated. The panel holds about 83,000 compounds, 20% with a hit somewhere; the sample as a whole holds those more often.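 Method: cells in 96-well plates; compound added at one concentration; 48 h incubation; percent growth measured; values under 10 scored active.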 Values without a mark were called inactive. The source made the active and inactive calls. Where a SMILES comes first, the peptide text is derived from it. Bridges are numbered along the chain shown (N, C = ends). [ ]: non-standard residue; d: D form. The star is where a group is joined. ξ: configuration not given here. ξNMePhe(4-NMe2) = CNC(Cc1ccc(N(C)C)cc1)C(=O)O; Picolinoyl(3-OH) = O=C(c1ncccc1O)*; ξPip(4-oxo) = O=C1CCNC(C(=O)O)C1; Phg = N[CH](C(=O)O)c1ccccc1; Abu = CC[CH](N)C(=O)O

With `COC(=O)c1cccc(Br)c1`, the growth was 101% with HCT-15 colon; 115% in the assay on HT29 colon; 96.5% with SNB-75 CNS; 107% in the assay with SNB-19 CNS; 109% in the assay on U251 CNS; 86.4% with PC-3 prostate. Further, the growth in the assay with SK-MEL-5 melanoma was 106%; with UACC-62 melanoma (10 µM unless noted), 97.2%; in the assay on LOX IMVI melanoma, 108%.

Take `Cc1cc(C(C)(C)C)cc(C)c1Br`: the growth in the assay on HCT-15 colon is 109%; in the assay with HT29 colon, 113%; with SNB-75 CNS, 94.6%; in the assay with SNB-19 CNS it was 106%; in the assay on U251 CNS, 113%; in the assay on PC-3 prostate, 75.3%. Besides, the growth in the assay with SK-MEL-5 melanoma is 111%; in the assay with UACC-62 melanoma (10 µM unless noted), 108%; in the assay with LOX IMVI melanoma it was 96.1%.

For the compound `COc1cc2cc(c1Cl)N(C)C(=O)C[C@H](OC(=O)[C@H](C)N(C)C(C)=O)[C@]1(C)O[C@H]1[C@H](C)[C@@H]1C[C@@](O)(NC(=O)O1)[C@H](OC)C=C/C=C(\C)C2`, the growth with HCT-15 colon was -14.5% (active); with HT29 colon, -29.3% (active); with SNB-75 CNS it was -49% (active); in the assay on SNB-19 CNS, 14.4%; with U251 CNS it was 11.5%; in the assay on PC-3 prostate it was 0.19% (active). In addition, the growth was -24.4% (active) with SK-MEL-5 melanoma, 9.3% (active) with UACC-62 melanoma (10 µM unless noted) and 18.4% in the assay on LOX IMVI melanoma.

Consider `CSC[C@H](NC(=O)COc1cccc2cnccc12)C(=O)NC(Cc1ccccc1)C(O)C(=O)N1CSC[C@H]1C(=O)NC(C)(C)C` (stereo partly specified), for which the growth was 96.3% with HCT-15 colon; 108% in the assay with HT29 colon; -20.5% (active) with SNB-75 CNS; 103% with SNB-19 CNS; 102% in the assay with U251 CNS; 96.3% in the assay on PC-3 prostate. Further, the growth with SK-MEL-5 melanoma is 102%; with UACC-62 melanoma (10 µM unless noted) it was 98.3%; in the assay on LOX IMVI melanoma, 102%.

As for `Nc1ncnc2[nH]ncc12`, the growth is 5.92% (active) in the assay with HCT-15 colon; 12.3% with HT29 colon; 33.3% with SNB-75 CNS; 71.3% in the assay with SNB-19 CNS; 42.8% in the assay with U251 CNS; 7.63% (active) in the assay with PC-3 prostate. The figures for the growth with SK-MEL-5 melanoma, in the assay on UACC-62 melanoma (10 µM unless noted) and in the assay with LOX IMVI melanoma were 15%, -15.9% (active) and 1.37% (active), respectively.

In the case of `C/C(=N/NC(N)=O)c1ccco1`, the growth with HCT-15 colon was 102%; with HT29 colon it was 99.5%; in the assay on SNB-75 CNS, 91.5%; in the assay on SNB-19 CNS it was 101%; in the assay with U251 CNS it was 96.8%; with PC-3 prostate it was 76.3%. The growth with SK-MEL-5 melanoma is 105%; in the assay with UACC-62 melanoma (10 µM unless noted), 102%; in the assay on LOX IMVI melanoma, 95.4%; in the assay with SK-MEL-28 melanoma it was 117%.

Consider `O=C(O)COCC(=O)O`, for which the growth in the assay with HCT-15 colon is 103%; in the assay on HT29 colon, 105%; in the assay with SNB-75 CNS, 81.4%; in the assay with SNB-19 CNS, 108%; with U251 CNS, 94.7%; in the assay on PC-3 prostate, 97%. In addition, the growth with SK-MEL-5 melanoma was 102%; in the assay on UACC-62 melanoma (10 µM unless noted), 111%; with LOX IMVI melanoma, 101%.

For the compound `CC(C)=NNC(N)=S`, the growth is 73.5% in the assay with HCT-15 colon; 40.5% in the assay with HT29 colon; 93.5% in the assay with SNB-75 CNS; 94.4% with SNB-19 CNS; 88.2% in the assay on U251 CNS; 77.9% in the assay on PC-3 prostate. Also, the growth in the assay with SK-MEL-5 melanoma is 90.2%; with UACC-62 melanoma (10 µM unless noted), 91%; in the assay on LOX IMVI melanoma, 69.7%; with SK-MEL-28 melanoma it was 94.1%.

For the compound `CC(=O)OCC1=CC2OC(=O)C3=COC(OC4OC(CO)C(O)C(O)C4O)C1C32` (stereo unspecified), the growth is 112% with HCT-15 colon; 106% with HT29 colon; 104% in the assay on SNB-75 CNS; 111% in the assay on SNB-19 CNS; 101% in the assay on U251 CNS; 110% with PC-3 prostate. Besides, the growth with SK-MEL-5 melanoma was 104%; with UACC-62 melanoma (10 µM), 102%; in the assay on UACC-62 melanoma (100 µM), 77.3% and 98.7%; in the assay on LOX IMVI melanoma, 111%.

On to `Oc1ccc(Cc2ccccc2)c2cccnc12`, for which the growth is 29.2% with HCT-15 colon; 84.3% with HT29 colon; 21.3% with SNB-75 CNS; 19.6% in the assay on SNB-19 CNS; 12.6% in the assay with U251 CNS; 23.4% in the assay on PC-3 prostate. Moreover, the growth in the assay on SK-MEL-5 melanoma is 3.49% (active); in the assay with UACC-62 melanoma (10 µM unless noted) it was -14% (active); in the assay on LOX IMVI melanoma, 4.75% (active); with SK-MEL-28 melanoma, 32.2%.

For the compound `Clc1ccc(-c2n[nH]c3c2Cc2ccccc2-3)cc1Cl`, the growth in the assay with HCT-15 colon was 87.8%; in the assay on HT29 colon it was 106%; in the assay on SNB-75 CNS it was 84.9%; in the assay on SNB-19 CNS, 93.8%; in the assay on U251 CNS, 97.9%; in the assay with PC-3 prostate, 92.4%. In addition, the growth is 95.6% with SK-MEL-5 melanoma, 91.2% in the assay with UACC-62 melanoma (10 µM unless noted) and 97.4% with LOX IMVI melanoma.

Turning to `COCCOC(=O)c1ccc(C(C)C)cc1`, the growth is 99.5% in the assay on HCT-15 colon; 91.9% in the assay on HT29 colon; 86.9% with SNB-75 CNS; 106% in the assay with SNB-19 CNS; 98.8% in the assay with U251 CNS; 82.9% in the assay on PC-3 prostate. In addition, the growth is 103% in the assay on SK-MEL-5 melanoma, 99.4% in the assay on UACC-62 melanoma (10 µM unless noted), 95.7% in the assay on LOX IMVI melanoma and 110% in the assay with SK-MEL-28 melanoma.

Regarding `O=[N+]([O-])c1ccccc1N=Nc1ccc(O)cc1O`, the growth was 112% in the assay with HCT-15 colon; 112% in the assay on HT29 colon; 91.5% in the assay with SNB-75 CNS; 111% in the assay on SNB-19 CNS; 115% in the assay with U251 CNS; 97.2% with PC-3 prostate. Moreover, the growth in the assay with SK-MEL-5 melanoma was 106%; in the assay with UACC-62 melanoma (10 µM unless noted), 124%; in the assay on LOX IMVI melanoma, 99.8%; in the assay with SK-MEL-28 melanoma it was 121%.

As for `CCC1NC(=O)C(NC(=O)c2ncccc2O)C(C)OC(=O)C(c2ccccc2)NC(=O)C2CC(=O)CCN2C(=O)C(Cc2ccc(N(C)C)cc2)N(C)C(=O)C2CCCN2C1=O` (stereo unspecified) (tested in a mixture with another compound) ({Picolinoyl(3-OH)}-T[Abu]P[ξNMePhe(4-NMe2)][ξPip(4-oxo)][Phg]; ester 1-C; configuration not given here), the growth in the assay on HCT-15 colon was 79.3%; with HT29 colon it was 43.6%; with SNB-75 CNS, 45.4%; in the assay on SNB-19 CNS, 78.4%; in the assay with U251 CNS, 64.9%; with PC-3 prostate, 55.5%. In addition, the growth with SK-MEL-5 melanoma is -21.7% (active); in the assay on UACC-62 melanoma (10 µM unless noted), 50.9%; in the assay on LOX IMVI melanoma, 49.2%.

On to `COc1cccc(/C=N/NC(=S)NC2CC3CCC2C3)c1O` (stereo unspecified), for which the growth in the assay with HCT-15 colon was 26.8%; in the assay on HT29 colon, 93.6%; with SNB-75 CNS, 5.33% (active); with SNB-19 CNS, 72.4%; in the assay on U251 CNS, 42.2%; with PC-3 prostate it was 64.8%. Besides, the growth with SK-MEL-5 melanoma was 67.8%; in the assay on UACC-62 melanoma (10 µM unless noted), 67.7%; with LOX IMVI melanoma it was 44.2%.

For the origin of these results see PubChem BioAssay (NCI).
